Drawing on PubChem BioAssay (NCI), this text covers growth for 40 molecules.

Where “and” joins values, the source holds several entries; their conditions need not be identical. Equal values may be shown once. The panel holds about 83,000 compounds, 20% with a hit somewhere; the sample as a whole holds those more often.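 In brief: 96-well plates, 48 h treatment, single concentration, percent growth endpoint.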 Calls of active or inactive are those of the source. Rule for the calls: active = growth percent below 10; inactive = the rest.

This assay has as its system MDA-MB-468 breast. Briefly: NCI-60 one-dose screen, 48 h (100 = growth as untreated, 0 = no growth, -100 = all killed). Particulars: 10 µM unless noted.
For the molecule `COC(=O)[C@@H](C)C[C@H](Cc1ccccc1)NC(=O)c1nc([C@@H](C[C@H](C(C)C)N(C)C(=O)[C@@H](NC(=O)[C@H]2CCCN2C)C(C)C)OC(C)=O)sc1C`, the growth was 1.81% (active).

For `c1ccc(CSC(c2ccccc2)c2ccccc2)cc1`, the growth was 124% (inactive).

For `Clc1cc(N2CC2)nc(N2CC2)n1`, the growth is 9.71% (active).

Consider `Cn1cc(-c2csc(-c3cn(CCN4CCOCC4)c4ccccc34)n2)c2cccnc21`, for which the growth is 63.3% (inactive).

As to `CCC1(C)CC(CCNCc2ccccc2O)(c2ccc(C)cc2)CCO1` (stereo not given), the growth was 110% (inactive).

Regarding `ClCCN(CCCl)c1ccc(/C=N\N=C\c2ccc(N(CCCl)CCCl)cc2)cc1`, the growth was 50% (inactive).

As for `C#Cc1ccc2c(c1)C(c1ccccc1F)=NCC(=O)N2C`, the growth is 26% (inactive).

In the case of `COc1cccc2c1c(C(=O)C(=O)Nc1ccn[nH]1)cn2Cc1ccc(F)cc1`, the growth was 43.3% (inactive).

Take `CC1=C(CN(O)C(N)=O)C2=C(C)C3(CC3)[C@@](C)(O)C(=O)C2=C1`: the growth is -69.1% (active).

Regarding `CC(C)C1c2ccc(O)cc2Oc2nc(N)c(C#N)c(N)c21` (stereo not given), the growth was 90% (inactive).

Regarding `CC1(C)N=C(N)N=C(N)N1c1ccc(OCCCCNC(=O)c2ccc(S(=O)(=O)F)cc2)c(Cl)c1`, the growth was 64.7% (inactive).

As for `O=C1CN=C(c2ccc(Cl)cc2)c2sccc2N1`, the growth is 104% (inactive).

In the case of `CN(C)CCCOc1ccc2c(c1)c(C(=O)C(=O)NCCO)cn2Cc1ccccc1`, the growth is 117% (inactive).

Consider `CN1C(=O)C(=Cc2cn(CCCCCCn3c4ccccc4c(=O)c4ccccc43)c3ccccc23)C(=O)N(C)C1=O`, for which the growth was 81% (inactive).

With `CCCCCCCCCC(=O)N[C@@](C)(CC)C(=O)N1CCC[C@H]1C(=O)N[C@@H](CC(C)C)C(=O)N[C@@](C)(CC)C(=O)N[C@@H](CCC(N)=O)C(=O)N[C@H](CCC(N)=O)C(=O)NC(C)(C)C(=O)NC(C)(C)C(=O)N[C@@H](CCC(N)=O)C(=O)N[C@H](CC(C)C)C(=O)N[C@H](CO)CC(C)C`, the growth was -94.7% (active) and -92.4% (active).

Regarding `C/C(=C(\c1ccc(OCCN2CCOCC2)cc1)c1ccc(OC(=O)Cc2ccccc2)cc1)c1ccc(Cl)cc1`, the growth was 78.8% (inactive).

`C[C@]12CC[C@@H]3C4=C(CC[C@H]3[C@@H]1CC[C@@H]2O)CC(=O)CC4`: the growth was 101% (inactive).

For `C/C(CC(C)(C)N1CC1)=N\NC(=O)Nc1cccc2ccccc12`, the growth was -2.46% (active).

As for `COc1cccc2c1c(C(=O)c1ccco1)cn2Cc1ccc(F)cc1`, the growth was 103% (inactive).

Take `CCCCCSC1C2C(=O)C(Br)=CC13CCNc1c(O)c4c5c(c13)=[N+]2CCC=5C=N4` (stereo not given): the growth is -30.5% (active).

For `CC(=O)O[C@H]1C[C@@H]2OC3C=C(C)CCC3(C)[C@@]1(C)[C@@]21CO1` (stereo not given in full), the growth is -26.7% (active) and -40.4% (active).

For the molecule `O=C(Nc1ccc([As]=[As]c2ccc(NC(=O)c3ccccc3)cc2)cc1)c1ccccc1` (stereo not given), the growth was -74.8% (active).

Turning to `N#Cc1nc(-c2ccccc2)oc1N1CCC(S(=O)(=O)F)CC1`, the growth was 110% (inactive).

For `CCOc1cc(/C=N\Nc2nnc(C)n2N)c(C)cc1N(CCCl)CCCl`, the growth was -21.1% (active).

Take `COc1cc2c(cc1OC)C13CCN4CC5=CCOC6CC(=O)N2C1C6C5CC43` (stereo not given): the growth is 116% (inactive) and 108% (inactive).

In the case of `c1ccc(CCN2CCCCC2)nc1`, the growth was 107% (inactive).

Regarding `Cc1cc(N(CCCl)CCCl)ccc1/C=N\NC(=O)c1cccnc1`, the growth is -30.4% (active) and -38.6% (active).

As to `C[C@@H]1C[C@@H]([C@H](O)CC2CC(=O)NC(=O)C2)C(=O)[C@@H](C)C1`, the growth is 9.5% (active).

With `CCCCOc1ccc(C(N)Cc2ccccc2)cc1` (stereo not given), the growth was 76.2% (inactive).

With `COc1cc(C2CC(=O)Nc3nc(N)[se]c32)c(OC)c2c1OCO2` (stereo not given), the growth was 109% (inactive).

For the molecule `CN(C)CC1(N)C(=O)NC(=O)NC1=O`, the growth is 94.6% (inactive).

`CC1(C)S[C@H]2CC[C@H]3OC(=O)[C@@H]1N23`: the growth is 95.7% (inactive).

Turning to `COc1ccc(C(=O)c2cc(OC)c(OC)c(OC)c2)cc1OC(C)=O`, the growth was 43.1% (inactive).

Turning to `COc1cc2c(cc1OCc1ccccc1)C(CC(C)C)=[N+](C)CC2`, the growth is 2.12% (active).

Turning to `CN(C)P1(N(C)C)=NP(N(C)C)(N(C)C)=NP(N(C)C)(N(C)C)=N1`, the growth was 106% (inactive).

For the molecule `CCOC(=O)c1cncn1C(C)c1ccccc1` (stereo not given), the growth is 97.6% (inactive).

With `CC(C)(O)/C=C/C(=O)[C@](C)(O)[C@H]1[C@H](O)C[C@@]2(C)[C@H]3CC=C4[C@@H](C[C@H](O)C(=O)C4(C)C)[C@]3(C)C(=O)C[C@]12C`, the growth is -23.4% (active).

Consider `C/C(=C\c1ccn(-c2ccc(N)c(C(F)(F)F)c2)n1)[C@@H]1C[C@@H]2O[C@]2(C)CCC[C@H](C)[C@H](O)[C@@H](C)C(=O)C(C)(C)[C@@H](O)CC(=O)O1`, for which the growth was 4.12% (active).

Take `C[C@]12CC[C@@H]3c4ccc(OC(=O)Cc5ccc(N(CCCl)CCCl)cc5)cc4CC[C@H]3[C@@H]1CC[C@@H]2OC(=O)Cc1ccc(N(CCCl)CCCl)cc1`: the growth is 104% (inactive).

Take `O=C([O][Hg][CH2]C1COCC([CH2][Hg][O]C(=O)c2ccccc2)O1)c1ccccc1` (stereo not given): the growth was 22.7% (inactive).
